Sampled rows, rich in hits. Any-hit rate of the full collection: about 1.6%.
KCNQ2 block: KCNQ2 (rat) channel inhibition; CHO-K1 KCNQ2, FluxOR thallium flux, 20 min; active compounds read low; B-score at 10 µM; 310,000 compounds, 1.1% hits;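 active means fluorescence ratio B-score at most minus 3 library SDs, with starting brightness B-score within 2 library SDs, cut at about -5.5 in these data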
Target sequence (O88943 whole entry, looked up): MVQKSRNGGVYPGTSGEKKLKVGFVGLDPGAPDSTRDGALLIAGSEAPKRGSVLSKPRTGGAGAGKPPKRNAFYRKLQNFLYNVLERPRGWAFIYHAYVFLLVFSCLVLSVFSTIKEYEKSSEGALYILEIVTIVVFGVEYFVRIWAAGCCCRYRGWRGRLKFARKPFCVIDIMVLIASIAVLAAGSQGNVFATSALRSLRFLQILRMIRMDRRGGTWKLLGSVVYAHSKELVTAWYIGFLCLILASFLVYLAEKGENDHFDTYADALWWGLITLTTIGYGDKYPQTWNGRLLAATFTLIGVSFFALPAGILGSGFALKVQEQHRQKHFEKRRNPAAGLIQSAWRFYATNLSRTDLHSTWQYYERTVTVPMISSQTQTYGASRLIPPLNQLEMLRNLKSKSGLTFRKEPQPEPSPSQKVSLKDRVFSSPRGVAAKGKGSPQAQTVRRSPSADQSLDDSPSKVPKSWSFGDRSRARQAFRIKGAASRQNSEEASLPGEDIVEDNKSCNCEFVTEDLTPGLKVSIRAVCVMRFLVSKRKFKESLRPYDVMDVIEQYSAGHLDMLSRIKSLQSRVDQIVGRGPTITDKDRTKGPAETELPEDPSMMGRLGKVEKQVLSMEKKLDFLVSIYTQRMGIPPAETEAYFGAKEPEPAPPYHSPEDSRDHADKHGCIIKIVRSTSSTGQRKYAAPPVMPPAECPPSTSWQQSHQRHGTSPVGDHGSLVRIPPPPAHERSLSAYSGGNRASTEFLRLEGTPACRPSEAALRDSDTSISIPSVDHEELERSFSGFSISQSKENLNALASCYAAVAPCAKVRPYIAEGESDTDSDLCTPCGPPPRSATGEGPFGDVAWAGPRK
KCNQ2 pot: enhances the rat KCNQ2 potassium channel. CHO-K1 KCNQ2, FluxOR thallium flux fluorescence; active compounds read high. 310,000 compounds, 0.54% hits. B-score at 10 µM. O88943. AID 2239;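 active means fluorescence ratio B-score at least 3 SD of library B-scores, with initial fluorescence B-score within 3 of them, cut at about 5.3 in these data; same plate scores as AID 2156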;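 further: B-score of peak minus minimum over baseline fluorescence ratio after K+ and Tl+ stimulus; positive B-score means potentiation of KCNQ2 with more thallium influx and brighter signal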
Starred values were filed as active, the others as inactive; i = inactive; . = no result shown.

SMILES	KCNQ2 block	KCNQ2 pot
CN(C)/C=C(\C#N)S(=O)(=O)c1ccc(Cl)cc1	-6.8*	-6.8
O=C(N/N=C/c1ccc([N+](=O)[O-])cc1)c1cccs1	i	.
CC(=O)c1cccc(NC(=O)Cn2cnc(S(=O)(=O)N3CCCC3)c2)c1	i	.
CC(C)(C)NCC(O)Cn1cc(C=O)c2ccccc21 (centres undefined)	i	1.7
O=C1c2ccccc2NC(c2ccccc2)N1Cc1ccco1 (centres undefined)	i	.
COc1ccc(N(CC(=O)N2CCN(c3ccccc3F)CC2)S(=O)(=O)c2ccc(C)cc2)cc1	i	.
Cc1ccc(Cl)cc1N1CCN(C(=O)c2cn(C)c(=O)c3c2c2ccccc2n3C)CC1	-7.5*	-7.5
CCCc1nnc(NC(=O)CCC(=O)NC2CCCC2)s1	i	0.06
CCC(C)c1ccc(NC(=O)COc2c(F)c(F)c(C(F)(F)F)c(F)c2F)cc1 (centres undefined)	i	6.1*
CCC1(C)N=C(N)Nc2nc3cc(C)c(C)cc3n21 (centres undefined)	i	1.6
CC(C)C(NS(=O)(=O)c1ccccc1)C(=O)OCc1cc([N+](=O)[O-])cc2c1OCOC2 (centres undefined)	i	0.17
CN1CCN(c2ccccc2NC(=O)c2ccc(F)cc2)CC1	i	0.74
COc1ccc(-c2csc3ncnc(N4CCN(c5cccc(Cl)c5)CC4)c23)cc1	-6.1*	-6.1
COc1ccc(-c2cc(=O)c3cc(OC)ccc3o2)cc1	i	0.36
Clc1ccc(CSc2snnc2-c2ccccc2)cc1	i	.
c1ccc2cc(OCCOCCOc3ccc4ccccc4c3)ccc2c1	i	.
O=C(CN(Cc1ccc(F)cc1)C(=O)CCC(=O)Nc1ccccn1)NCCc1ccccc1	i	.
CC1CCN(C(=O)COC(=O)C2CCN(S(=O)(=O)c3ccc(Cl)c(C(F)(F)F)c3)CC2)CC1	i	.
Cc1ccc(N2CCN(C(=O)c3cc(COc4c(C)cccc4C)on3)CC2)c(C)c1	i	.
COc1ccc(CC(=O)Nn2c(-c3ccccc3)nc3ccccc3c2=O)cc1	i	9.9*
Cc1ccc(C)c(N=Nc2nc3ccccc3n2C)c1	-6*	-6
N#CC(c1ccccc1)(c1ncc(C(F)(F)F)cc1Cl)N1CCOCC1 (centres undefined)	-7*	-7
O=C(O)COc1ccc(=O)n(-c2ccccc2)n1	i	1.3
CCC1(CC)NC(=O)N(CC(=O)NC(=O)NCc2ccccc2)C1=O	i	.
CN1CCN(C(=O)/C(=C\c2ccccc2)c2ccccc2)CC1	i	1.4
SMILES	KCNQ2 block	KCNQ2 pot
COc1cccc(/C=N/NC(=O)c2ccoc2C)c1	i	.
CCN(CCO)c1ccc(NC(=S)Nc2cccc(S(=O)(=O)N(C)C)c2)cc1	-6.7*	-6.7
CCc1ccc(-c2cc(C(=O)N/N=C/c3ccco3)[nH]n2)cc1	i	1.3
CCOCCCN(Cc1ccco1)S(=O)(=O)c1csc(C(N)=O)c1	i	.
CC(C)c1ccc(/C=N/NC(=O)c2cccc(Cl)c2)cc1	i	.
Cc1ccc(CN(Cc2ccccn2)C(=O)Nc2ccc(C)c(C)c2)cc1	-6.8*	-6.8
Cc1ccc2c(Cl)cc(Cl)c(OCC(=O)NC(C)(C)C)c2n1	-7*	-7
COc1ccc2c(c1)C(C)CC(C)(C)N2C(=O)CSc1nc2ccccc2s1 (centres undefined)	-7.5*	-7.5
CCc1ccc(NC(=O)C(C)Sc2nc(-c3ccco3)c(C#N)c(=O)[nH]2)cc1 (centres undefined)	i	4.2
CCN(CC)CCN(C(=O)c1ccc2c(c1)CCCC2)c1nc2c(C)cccc2s1	-8.1*	-8.1
Oc1c(Cl)cc(Cl)cc1C=Nc1ccccc1N1CCCC1	i	0.41
Cc1ccc2c(c1)N(CC(=O)Nc1ncccc1C)C(=O)C(C(C)C)O2 (centres undefined)	i	.
COc1ccc(Cc2nc3ccc(C(=O)N(C)CCc4cnn(C)c4)cc3o2)cc1OC	i	0.88
CCOc1ccc(N(CC(=O)NC2CCC(C)CC2)S(=O)(=O)c2c(C)noc2C)cc1 (centres undefined)	i	0.09
CC(Sc1nc(-c2ccco2)nc2c1c(=O)n(C)c(=O)n2C)C(=O)O (centres undefined)	i	0.16
Cc1ccc(C(C)C)c(OCC(=O)NNC(=O)CC2OC(=O)c3ccccc32)c1 (centres undefined)	i	.
Cc1nc(N2CCN(c3ccccn3)CC2)c2c(C)c(C(=O)Nc3c(C)cc(Br)cc3C)sc2n1	-7.9*	-7.9
CCOc1ccc(NC(=O)c2c[nH]n3c(=O)cc(C4CCN(C(=O)OC(C)(C)C)CC4)nc23)cc1	i	8.6*
COC(=O)c1c(NC(=O)c2ccco2)sc2c1CCC2	i	.
COc1ccc(C(=O)Nc2cc3c(cc2OC)CCCC3)cc1Br	i	.
COCc1cc(Sc2ccc(Cl)cc2)nc(-c2ccccc2)n1	-5.9*	-5.9
COc1cccc2c1OC1(C)CC2NC(=O)N1c1cccc(C(=O)Nc2ccc3c(c2)OCCO3)c1 (centres undefined)	-6.7*	-6.7
CCC(C)NC(=O)C1CCN(S(=O)(=O)c2ccc(Br)s2)CC1 (centres undefined)	i	0.77
CCOc1ccc(CCNC(=O)CN(C)S(=O)(=O)c2cccs2)cc1OCC	i	0.52
Cc1nc(NC(=O)C23CC4CC(CC(C4)C2)C3)sc1Cc1ccc2c(c1)OCO2	i	21*
SMILES	KCNQ2 block	KCNQ2 pot
CCN1/C(=C/c2ccc3cc(C)ccc3[n+]2CC)Sc2ccccc21	i	.
CC1(C)Cc2nc(-c3ccccc3)nc(SCC(=O)N3CCOCC3)c2CO1	i	.
CC(C)CN(C(=O)c1cccc(S(=O)(=O)N2CCN(c3ccc(F)cc3)CC2)c1)C1CCS(=O)(=O)C1 (centres undefined)	i	.
O=C(CCc1ccccc1)N=C1SC2CS(=O)(=O)CC2N1Cc1ccccc1 (centres undefined)	i	.
Cc1ccc(C(=O)Oc2cccnc2)cc1[N+](=O)[O-]	i	6.1*
O=C(Cc1ccccc1)NC(C(=O)O)C(O)c1ccc([N+](=O)[O-])cc1 (centres undefined)	i	.
CC(C)(C)OC(=O)N1CCC[C@H]1c1nnc(SCc2c(F)cccc2Cl)o1	i	.
COc1ccc(C2=NOC(C(=O)N(C)Cc3ccccc3)C2)cc1 (centres undefined)	i	.
S=c1[nH]nc(-c2cc3c(s2)-c2ccccc2CC3)o1	i	16*
CCN1C(=O)C(CC(=O)Nc2ccc(F)cc2)N(CCc2ccc(OC)cc2)C1=S (centres undefined)	-6.7*	-6.7
CCOc1ccc(S(=O)(=O)N2CCN(c3ccc(C)cc3C)CC2)cc1	-7*	-7
CS(=O)(=O)N1CCN(CC(=O)NC2CCCCC2)CC1	i	.
C=CCn1c(O)c(N=NC(=S)Nc2cccc(OC)c2)c2ccccc21	i	12*
Cc1ccc(S(=O)(=O)NCC(=O)N(CC2CCCO2)C(C(=O)NCC2CCCO2)C(C)C)cc1 (centres undefined)	i	.
CS(=O)(=O)Cc1ccc(C(=O)NC2CCSc3ccccc32)cc1 (centres undefined)	i	.
CCCCCC(=O)N/N=C/c1ccco1	i	7.2*
CC(C)Oc1ccc(CNC(=O)CCC(=O)N2CC(C)Sc3ccccc32)cc1 (centres undefined)	i	.
COc1ccc(OC)c(NC(=O)C2CCN(S(=O)(=O)c3ccc4c(c3)CC(C)N4C(C)=O)CC2)c1 (centres undefined)	i	0.93
CCN(CC(=O)NCc1ccc(Cl)cc1)C(=O)CCc1ccccc1	i	.

Assay outcomes (PubChem BioAssay)
